Experiment [1] addresses Calcium and integrin-binding protein 1 (Homo sapiens) (UniProt Q99828). Description: Primary qHTS for Identification of Calcium Integrin Binding Protein 1 (CIB1) Competitor (AID 1508620).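 Further: GST tagged CIB1 binding a fluorescein labelled alphaIIb integrin peptide tracer; top concentration of the series differs between compounds.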 In a few lines:
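CIB1-GST (1 uM final) and compound incubated 15 min at room temperature before adding FITC-alphaIIb peptide tracer (100 nM final). Competition for binding read by fluorescence polarization (ex 480, em 540) after another 15 min at room temperature.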

Experiment [2] in a line: Primary qHTS for inhibitors of nuclear receptor binding SET domain protein 2 (NSD2) in an isogenic RCH-ACV NSD2 p.E1099K mutant (9B) (AID 1645876). Further: nearly all actives have a fitted effect of over 70% in size. Further: potency means the concentration at half of the fitted maximal effect.

Molecules are shown by their SMILES. Inconclusive results are not listed. A number with no mark means an inactive call. Activity calls are given as the source filed them. The call rests on the fitted dose curve; in most records, active means well fitted inhibition curve with a large enough effect; inconclusive means small, poorly fitted or top-dose-only effect; inactive means flat fitted curve, though single readings scatter.
On the % scale 0 is the no-effect control and ±100 the full control effect.

Calcium and integrin-binding protein 1 (Homo sapiens), sequence (Q99828 whole entry, looked up): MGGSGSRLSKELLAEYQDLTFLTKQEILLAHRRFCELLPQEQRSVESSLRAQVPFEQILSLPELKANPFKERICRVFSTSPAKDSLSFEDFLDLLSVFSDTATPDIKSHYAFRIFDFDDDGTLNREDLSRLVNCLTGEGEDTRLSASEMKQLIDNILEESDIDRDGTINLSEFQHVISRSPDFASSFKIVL

Take `C=CC(=O)N1CCN(C(=O)CNc2cc(I)c(Cl)cc2O)CC1`: in experiment [1], the Potency entry is “inactive”. In experiment [2], the Potency is 5150 nM (active).

As to `C[C@@H]1O[C@@H](O[C@H]2[C@H](O[C@H]3[C@H](O)[C@@H](C(=O)O)O[C@@H](O[C@H]4CC[C@@]5(C)C(CC[C@]6(C)C5CC[C@]57OC[C@@]8(CCC(C)(C)CC85)[C@H](O)C[C@]76C)C4(C)C)[C@@H]3O[C@@H]3O[C@H](CO)[C@@H](O[C@@H]4OC[C@@H](O)[C@H](O)[C@H]4O)[C@H](O)[C@H]3O)O[C@H](CO)[C@H](O)[C@@H]2O)[C@H](O)[C@H](O)[C@H]1O` (stereo partly drawn), the activity change, negative = inhibition in experiment [1] is 2.06% [at 12.4 µM]. In addition, in experiment [2], the activity change, negative = viability loss is 0.445% [at 9.23 µM].

`C=CC[C@]12C[C@@H](OC)C(=O)C(OC)=C1O[C@@H](c1cc(OC)c3c(c1)OCO3)[C@@H]2C`: the Potency result in experiment [1] and in experiment [2] was “inactive” in each case.

Regarding `NC1(C(=O)NC(CCO)c2ccc(Cl)cc2)CCN(c2ncnc3[nH]ccc23)CC1` (stereo not drawn), the Potency entry in experiment [1] was “inactive”. Also, in experiment [2], the Potency was 728 nM (active).

Take `C=CC1C(OC2OC(CO)C(O)C(O)C2O)OC=C(C(=O)OC)C1CC1CC(=O)CC(CCc2ccc(O)cc2)O1` (stereo not drawn): the Potency entry in experiment [1] and in experiment [2] was “inactive” in each case.

As to `O=C1Nc2ccccc2C(O)(c2ccccc2)C1O` (stereo not drawn), the Potency entry in experiment [1] and in experiment [2] was “inactive” each time.

Consider `CC(C)=CCC(O)/C(C)=C/CO[C@@H]1O[C@H](CO)[C@@H](O)[C@H](O)[C@H]1O` (stereo partly drawn), for which the Potency result in experiment [1] and in experiment [2] was “inactive” in each case.

Consider `COc1c2ccoc2cc2oc(CO[C@@H]3O[C@H](CO)[C@@H](O)[C@H](O)[C@H]3O)cc(=O)c12`, for which the Potency entry in experiment [1] and in experiment [2] was “inactive” throughout.

`CC1(C)CC[C@]2(C(=O)O)CC[C@]3(C)C(=CCC4[C@@]5(C)CC[C@H](O[C@@H]6O[C@H](C(=O)O)[C@@H](O[C@@H]7OC[C@@H](O)[C@H](O)[C@H]7O)[C@H](O)[C@H]6O)C(C)(C)C5CC[C@]43C)C2C1O` (stereo partly drawn): the Potency result in experiment [1] and in experiment [2] was “inactive” each time.

`C[C@@H]1O[C@@H](OC[C@H]2O[C@@H](Oc3cc(O)cc4c3C(=O)C(O)(Cc3ccc(O)cc3)O4)[C@H](O)[C@@H](O)[C@@H]2O)[C@H](O)[C@H](O)[C@H]1O` (stereo partly drawn): the Potency result in experiment [1] and in experiment [2] was “inactive” in each case.

As to `COC(=O)C1(C)c2[nH]c3ccccc3c2CCN1C(=O)CCl` (stereo not drawn), the Potency result in experiment [1] is “inactive”. Besides, the Potency in experiment [2] was 2580 nM (active).

Turning to `C[C@@H]1N[C@H]2N(C1=O)c1ccccc1[C@@]2(O)C[C@@H]1C(=O)N[C@@H](C)c2nc3ccccc3c(=O)n21`, the Potency entry in experiment [1] and in experiment [2] was “inactive” throughout.

For the molecule `COc1cc(C(=O)O)ccc1OC1OC(CO)C(O)C(O)C1O` (stereo not drawn), the Potency result in experiment [1] and in experiment [2] was “inactive” in each case.

Turning to `CC1(C)CC2C(O)c3cocc3CC(C)(O)C2C1` (stereo not drawn), the Potency entry in experiment [1] and in experiment [2] was “inactive” in each case.

Consider `CC(C)=CCC[C@](C)(O)[C@H]1CC[C@]2(C)[C@@H]1[C@H](O)CC1[C@@]3(C)CC[C@H](O)C(C)(C)[C@@H]3[C@@H](O[C@@H]3O[C@H](CO)[C@@H](O)[C@H](O)[C@H]3O[C@@H]3O[C@H](CO)[C@@H](O)[C@H](O)[C@H]3O)C[C@]12C` (stereo partly drawn), for which the Potency entry in experiment [1] and in experiment [2] was “inactive” throughout.

As for `C[C@@H]1O[C@@H](OC[C@H]2O[C@@H](OC(CCCCc3ccc(O)cc3)CCc3ccc(O)cc3)[C@H](O)[C@@H](O)[C@@H]2O)[C@H](O)[C@H](O)[C@H]1O` (stereo partly drawn), the Potency result in experiment [1] and in experiment [2] was “inactive” each time.

For `CC1=CC(=O)CC(C)(C)C1/C=C/C(C)O[C@@H]1O[C@H](CO)[C@@H](O)[C@H](O)[C@H]1O[C@@H]1OC[C@](O)(CO)[C@H]1O` (stereo partly drawn), the Potency entry in experiment [1] and in experiment [2] was “inactive” each time.

Consider `CC(=O)O[C@H]1[C@@H](O)[C@H](O[C@H]2[C@@H]3C=CO[C@@H](O[C@H]4O[C@@H](CO)[C@H](O)[C@@H](O)[C@@H]4O)[C@@H]3[C@@]3(CO)O[C@@H]23)O[C@@H](C)[C@@H]1OC(=O)/C=C/c1ccccc1`, for which the Potency entry in experiment [1] and in experiment [2] was “inactive” in each case.

In the case of `O=C(CO)[C@@H](O)[C@H](O[C@@H]1O[C@H](CO)[C@H](O)[C@H](O)[C@H]1O)[C@H](O)CO`, the Potency entry in experiment [1] and in experiment [2] was “inactive” throughout.

On to `CC(CO)C1CCC2(C)CC3C(CO)CC(O)C3C(C)(O)C/C=C/12` (stereo not drawn), for which the Potency result in experiment [1] and in experiment [2] was “inactive” in each case.

In the case of `CC(C)(O)C1CCC(C)(C2CCC3(C)C4CCC5C(C)(C(=O)OC6OC(CO)C(O)C(O)C6O)C(O)CC(O)C56CC46CCC23C)O1` (stereo not drawn), the Potency result in experiment [1] and in experiment [2] was “inactive” throughout.

Consider `COc1c(C)c(OCC(O)C(C)(C)O)cc2c1COC2=O` (stereo not drawn), for which the Potency entry in experiment [1] and in experiment [2] was “inactive” in each case.

As for `Nc1nc2c(ncn2[C@@H]2O[C@@H]3COP(=O)(O)O[C@H]3[C@H]2O)c(=O)[nH]1`, the Potency entry in experiment [1] and in experiment [2] was “inactive” each time.

As for `C=CC1(C)CC(OC(=O)/C(C)=C\COC(C)=O)C(C(=C)C(=O)O)C(O)C1C(=C)CO` (stereo not drawn), the Potency entry in experiment [1] and in experiment [2] was “inactive” each time.

The values above are taken from PubChem BioAssay (NCATS).
